Records with an inconclusive call do not appear. The source made the active and inactive calls. Unless noted, the rule behind the calls is not given here.
Assays:
[1] = qHTS profiling of the MIPE4 collection as inhibitors of Plasmodium falciparum (3D7) proliferation (AID 743344);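 note: scaled between DMSO vehicle wells and 0.29 µM artemisinin as full inhibition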; details: P. falciparum 3D7 in erythrocytes, SYBR Green DNA fluorescence, 72 h; at 28.5 µM unless noted
Outline: (§1)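 Parasite DNA was quantified by SYBR Green I fluorescence (ex 485, em 535 nm) after overnight lysis in saponin/Triton buffer at room temperature. Cultures at 0.3% parasitemia and 2.5% hematocrit were first exposed to compound for 72 h at 37 C; signals were normalised to artemisinin (0.29 uM) and vehicle wells.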

[2] = qHTS profiling of the MIPE4 collection as inhibitors of Plasmodium falciparum (DD2) proliferation (AID 743345); details: P. falciparum Dd2 in erythrocytes, SYBR Green DNA, 72 h; at 28.5 µM unless noted
Outline: as §1

[3] = qHTS profiling of the MIPE4 collection as inhibitors of Plasmodium falciparum (DD2) proliferation (Rep 2) (AID 743346); details: P. falciparum Dd2 in erythrocytes, SYBR Green DNA, 72 h; at 28.5 µM unless noted
Outline: as §1

[4] = qHTS profiling of the MIPE4 collection as inhibitors of Plasmodium falciparum (HB3) proliferation (AID 743347);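 note: plate controls were DMSO vehicle wells for no effect and artemisinin wells for full effect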; details: P. falciparum HB3 in erythrocytes, SYBR Green DNA, 72 h; at 28.5 µM unless noted
Outline: as §1

[5] = High-throughput drug toxicity screening in the BPDCN cell line Gen2.2 (AID 1224824); details: Gen2.2 BPDCN cells; at 45.8 µM (top of the series) unless noted;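 note: cells exposed to compounds for 48 h before reading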
Outline: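 Seed 500 exponentially growing Gen2.2 cells/well; add compounds by pin tool; incubate 48 h, 37 °C, 5% CO2; add CellTiter-Glo, 15 min RT; read luminescence. % activity vs DMSO (100%) and bortezomib (0%).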

[6] = High-throughput drug toxicity screening in the BPDCN cell line Cal-1 (AID 1224825); details: Cal-1 BPDCN cell viability, qHTS; at 45.8 µM (top of the series) unless noted
Outline: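 Viability of the BPDCN line Cal-1 is measured as ATP-based luminescence (CellTiter-Glo) following 48 h incubation with compounds. Percent activity uses DMSO-treated wells as 100% and 9.2 uM bortezomib as 0%.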

[7] = qHTS assay for measurement of the activity of small molecule inhibitors on Zika virus induced Caspase-3 activity in human iPSC derived neural progenitor cells (hNPCs) (AID 1224857; active = well fitted curve in the direction sought with a large enough effect; an effect the other way counts as inactive or inconclusive; note: nearly all actives have a fitted effect of over 65% in size; note: potency is the fitted concentration of half-maximal effect)
Outline: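 Percent inhibition of virus-induced caspase-3/7 luminescence (Caspase-Glo), scaled between uninfected cells and Zika-infected cells. hNPCs received compound 1 hr before ZIKV at 2 FFU/cell, with 6 hours infection at 37 C.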

[8] = qHTS assay for measurement of the activity of small molecule inhibitors on Zika virus induced Caspase-3 activity in human astrocytoma cells (AID 1224859; active = well fitted curve in the direction sought with a large enough effect; an effect the other way counts as inactive or inconclusive; note: potency is the fitted concentration of half-maximal effect)
Outline: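 Luminescent caspase-3/7 read-out (30 min reagent, room temperature) in human SNB-19 cells infected 6 h with ZIKV (2 FFU/cell) after 1 h compound pre-incubation; Data were normalised to uninfected and infected wells.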

[9] = qHTS Screen of the MIPE 4.0 Collection Against Ewings Sarcoma (RDES) (AID 1259252; active = well fitted curve in the direction sought with a large enough effect; an effect the other way counts as inactive or inconclusive; note: nearly all actives have a fitted effect of over 35% in size; note: potency is the fitted concentration of half-maximal effect)
Outline: (§2)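 Measured: ATP luminescence (CellTiter-Glo) 10 min after reagent addition, following 48 h drug treatment. Relative luciferase units converted to percent activity, with no-cell wells as full and DMSO wells as zero inhibition.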

[10] = qHTS Screen of the MIPE 4.0 Collection Against Ewings Sarcoma (TC71) (AID 1259253; active = well fitted curve in the direction sought with a large enough effect; an effect the other way counts as inactive or inconclusive; note: potency is the fitted concentration of half-maximal effect; nearly all actives have a fitted effect of over 40% in size)
Outline: as §2

[11] = qHTS Screen of the MIPE 4.0 Collection Against Ewings Sarcoma (EW8) (AID 1259255; active = well fitted curve in the direction sought with a large enough effect; an effect the other way counts as inactive or inconclusive; note: potency is the fitted concentration of half-maximal effect; nearly all actives have a fitted effect of over 35% in size)
Outline: as §2

[12] = qHTS Screen of the MIPE 4.0 Collection Against Ewings Sarcoma (TC32) (AID 1259256; active = well fitted curve in the direction sought with a large enough effect; an effect the other way counts as inactive or inconclusive; note: potency is the fitted concentration of half-maximal effect; nearly all actives have a fitted effect of over 45% in size)
Outline: as §2

[13] = qHTS profiling for inhibitors of Plasmodium falciparum (HB3) proliferation (AID 743324; active = well fitted curve in the direction sought with a large enough effect; an effect the other way counts as inactive or inconclusive;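 note: 100% = DMSO vehicle wells and 0% = artemisinin-treated control wells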); details: Plasmodium falciparum HB3 blood-stage proliferation; at 28.7 µM (top of the series) unless noted
Outline: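 SYBR Green fluorescence (485 ex/535 em) of lysed cultures, incubated overnight at room temperature in the dark, quantifies parasite DNA. Infected erythrocytes at 0.3% parasitemia and 2.5% hematocrit were exposed 72 h; values normalized to DMSO and 0.29 uM artemisinin controls.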

[14] = Identifying Small Molecule Inhibitors of Pancreatic Cancer Stem Cells (SN12C, Spheroid) (AID 1259360; active = well fitted curve in the direction sought with a large enough effect; an effect the other way counts as inactive or inconclusive; note: potency is the fitted concentration of half-maximal effect); details: Potency: SN12C spheroid viability
Outline: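 Adherent (2D) versus sphere (3D) formats; spheres generated 14 d in SCM beforehand. Compound transferred by pin tool after 4 h, 48 h incubation, CellTiter-Glo endpoint.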

[15] = Identifying Small Molecule Inhibitors of Pancreatic Cancer Stem Cells (A278, Adherent) (AID 1259361; active = well fitted curve in the direction sought with a large enough effect; an effect the other way counts as inactive or inconclusive;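 note: viability read after 48 h compound exposure; nearly all actives have a fitted effect of over 35% in size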)
Outline: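 After a 4 h attachment period, compounds were pinned into wells and cultures held 48 h under standard incubator conditions. Viability was then measured as CellTiter-Glo luminescence following 10 min at room temperature.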

SMILES: Fc1ccc(CNc2ncnc3ccc(F)cc23)cc1
- parasite growth, % of DMSO control [1]: 300%
- parasite growth remaining, % of DMSO control (lower = more inhibition) [2]: 90.6%
- parasite growth, % of control (lower = inhibition) [3]: 117%
- growth, % of control [4]: 630%
- cell viability, % of control (lower = more cytotoxic) [5]: 91.2%
- viability (% of control) [6]: 93.2%
- Potency [7]: inactive
- Potency [8]: inactive
- Potency [9]: 13.2 µM (active)

SMILES: O=C1NC(=O)C(=Cc2ccc(-c3ccc(F)cc3O)o2)S1
- parasite growth, % of DMSO control [1]: 34.3%
- parasite growth remaining, % of DMSO control (lower = more inhibition) [2]: 71.3%
- parasite growth, % of control (lower = inhibition) [3]: 61.3%
- growth, % of control [4]: 34.2%
- cell viability, % of control (lower = more cytotoxic) [5]: 31.9%
- viability (% of control) [6]: 92.1%
- Potency [7]: 16.6 µM (active)
- Potency [8]: 14.8 µM (active)
- Potency [10]: 23.5 µM (active)
- Potency [11]: 18.7 µM (active)
- Potency [12]: 23.5 µM (active)

SMILES: Cc1ccc2c(c1)c1c(n2CCc2ccc(C)nc2)CCN(C)C1
- parasite growth, % of DMSO control [1]: 113%
- parasite growth remaining, % of DMSO control (lower = more inhibition) [2]: 55.3%
- growth, % of control [4]: 135%
- cell viability, % of control (lower = more cytotoxic) [5]: 163%
- viability (% of control) [6]: 90.5%
- Potency [7]: inactive
- Potency [8]: inactive
- Potency [9]: inactive

SMILES: O=C(Nc1ccc(OC(F)(F)F)cc1)c1sccc1NCc1ccnc2ccccc12
- remaining proliferation (% of control), lower = more inhibition [13]: 58.1%
- parasite growth, % of DMSO control [1]: 57%
- parasite growth remaining, % of DMSO control (lower = more inhibition) [2]: 85.7%
- parasite growth, % of control (lower = inhibition) [3]: 82.6%
- growth, % of control [4]: 67.5%
- cell viability, % of control (lower = more cytotoxic) [5]: 42.4%
- viability (% of control) [6]: 11.5%
- Potency [7]: 5.9 µM (active)
- Potency [8]: 6.62 µM (active)
- Potency [10]: 16.6 µM (active)
- Potency [11]: 18.7 µM (active)
- Potency [12]: 18.7 µM (active)
- Potency [14]: 23.5 µM (active)
- IC50 (viability decrease) [15]: 20.9 µM (active)

SMILES: COc1ccc(Cn2ccc3ccc(C(=O)NO)cc32)cc1
- parasite growth, % of DMSO control [1]: 4.8%
- parasite growth remaining, % of DMSO control (lower = more inhibition) [2]: 13.4%
- parasite growth, % of control (lower = inhibition) [3]: 8.17%
- growth, % of control [4]: 3.68%
- cell viability, % of control (lower = more cytotoxic) [5]: 250%
- viability (% of control) [6]: 19.7%
- Potency [7]: inactive
- Potency [8]: inactive
- Potency [10]: 13.2 µM (active)
- Potency [11]: 14.8 µM (active)
- Potency [12]: 11.8 µM (active)

SMILES: CCN1CCC(n2cc(CNc3cc(Cl)c4ncc(C#N)c(Nc5ccc(F)c(Cl)c5)c4c3)nn2)CC1
- parasite growth, % of DMSO control [1]: 12.9%
- parasite growth remaining, % of DMSO control (lower = more inhibition) [2]: 12.5%
- parasite growth, % of control (lower = inhibition) [3]: 12.3%
- cell viability, % of control (lower = more cytotoxic) [5]: 35.5%
- viability (% of control) [6]: 36.8%
- Potency [7]: 18.7 µM (active)
- Potency [8]: inactive
- Potency [10]: 18.7 µM (active)
- Potency [11]: 20.9 µM (active)
- Potency [12]: 18.7 µM (active)

SMILES: C=CC(=O)Nc1cccc(Sc2nc(Nc3ccc(N4CCN(C)CC4)cc3)ncc2Cl)c1
- parasite growth, % of DMSO control [1]: 4.12%
- parasite growth remaining, % of DMSO control (lower = more inhibition) [2]: 10.2%
- parasite growth, % of control (lower = inhibition) [3]: 6.26%
- growth, % of control [4]: 1.99%
- cell viability, % of control (lower = more cytotoxic) [5]: 8.4%
- viability (% of control) [6]: 2.56%
- Potency [7]: inactive
- Potency [8]: inactive
- Potency [9]: 18.7 µM (active)

SMILES: CC(C)C[C@H](NC(=O)c1cc2ccccc2s1)C(=O)N1CCN(C(=O)[C@H](CO)NS(=O)(=O)c2ccc(Cl)cc2Cl)CC1
- remaining proliferation (% of control), lower = more inhibition [13]: 5.88%
- parasite growth, % of DMSO control [1]: 11.1%
- parasite growth remaining, % of DMSO control (lower = more inhibition) [2]: 47.5%
- parasite growth, % of control (lower = inhibition) [3]: 20.2%
- growth, % of control [4]: 10.7%
- cell viability, % of control (lower = more cytotoxic) [5]: 29.4%
- viability (% of control) [6]: 67%
- Potency [7]: inactive
- Potency [8]: inactive
- Potency [10]: 23.5 µM (active)
- Potency [11]: 20.9 µM (active)
- Potency [12]: 23.5 µM (active)

SMILES: OC[C@H]1O[C@@H](OCCc2ccc(O)cc2)[C@H](O)[C@@H](O)[C@H]1O
- parasite growth, % of DMSO control [1]: 97.9%
- parasite growth remaining, % of DMSO control (lower = more inhibition) [2]: 103%
- growth, % of control [4]: 104%
- cell viability, % of control (lower = more cytotoxic) [5]: 106%
- viability (% of control) [6]: 96.6%
- Potency [7]: inactive
- Potency [8]: inactive
- Potency [9]: 23.5 µM (active)
